RORg inh – ROR gamma (mouse) transcription inhibition; Drosophila S2 Gal4-RORgamma UAS-luciferase reporter, 20 h; Potency, µM (highest dose often 53.6 µM), inactives show at the highest dose activity change, negative = inhibition, hits mostly inhibitors; 5.4% of 310,000 active; AID 2551; note: nearly all actives have a fitted effect of over 60% in size
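Drosophila Schneider cells stably carrying a metallothionein-driven Gal4 DBD–ROR gamma fusion and a UAS-Photinus luciferase reporter were exposed to compound for 1 hr, then induced with copper sulfate (700 uM final) for 20 hr at ambient temperature before luminescence reading.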
TDP1 inh – inhibitors of human tyrosyl-DNA phosphodiesterase TDP1. 0.28% of 350,000 active. recombinant TDP1, AlphaScreen DNA substrate cleavage. Q9NUW8. Potency, µM (series often up to 130 µM), for the others: at the top dose activity change, negative = inhibition, hits mostly inhibitors; note: nearly all actives have a fitted effect of over 40% in size
Target sequence (Q9NUW8 whole entry, looked up): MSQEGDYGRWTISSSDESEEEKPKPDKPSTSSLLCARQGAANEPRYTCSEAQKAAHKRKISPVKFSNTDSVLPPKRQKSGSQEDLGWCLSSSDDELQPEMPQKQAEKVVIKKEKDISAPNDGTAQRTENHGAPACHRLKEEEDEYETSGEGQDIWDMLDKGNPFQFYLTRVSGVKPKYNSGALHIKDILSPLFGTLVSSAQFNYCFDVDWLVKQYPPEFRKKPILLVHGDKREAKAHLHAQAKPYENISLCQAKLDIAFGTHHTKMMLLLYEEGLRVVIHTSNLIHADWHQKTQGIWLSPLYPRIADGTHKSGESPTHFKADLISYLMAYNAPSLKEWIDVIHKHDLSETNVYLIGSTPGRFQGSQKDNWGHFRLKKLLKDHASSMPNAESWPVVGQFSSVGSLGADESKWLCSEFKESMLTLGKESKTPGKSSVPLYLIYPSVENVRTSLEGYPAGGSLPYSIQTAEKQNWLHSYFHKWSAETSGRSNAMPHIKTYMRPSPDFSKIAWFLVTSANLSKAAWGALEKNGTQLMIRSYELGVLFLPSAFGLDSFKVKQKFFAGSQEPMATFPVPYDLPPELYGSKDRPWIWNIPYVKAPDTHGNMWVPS
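Compounds were preincubated with Tdp1 (1 nM final) for 15 min at room temperature before substrate (15 nM final) started a 5 min reaction; beads (10 ug/ml final) were then added for 10 min before AlphaScreen detection.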
DT40 TDP1 CPT – growth inhibition of DT40 Tdp1-/-;hTDP1 cells with camptothecin (screen for TDP1 inhibitors). chicken DT40 Tdp1-/-;hTDP1 cells + 20 nM CPT, ATP luminescence, 48 h. Potency, µM (highest dose often 46.2 µM), for the others: top-dose activity change, negative = growth inhibition, usual class: inhibitors. 12% of 420,000 active. AID 686979; note: nearly all actives have a fitted effect of over 55% in size
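Chicken DT40 Tdp1-/- cells stably complemented with human TDP1 were seeded at 400 cells/well in medium containing 20 nM camptothecin, exposed to pin-transferred compounds, and grown at 37 °C for at least 48 hr. Viability was read as ATP luminescence.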
TDP1 cell noCPT – qHTS for Inhibitors of human tyrosyl-DNA phosphodiesterase 1 (TDP1): qHTS in cells in absence of CPT; DT40 Tdp1-/- hTDP1 cells, no CPT, ATP luminescence, 48 h; Potency, µM (titrated, usually from 46.2 µM), inactives show at the top dose activity change, negative = growth inhibition, actives largely listed as inhibitors; 15% of 420,000 active; AID 686978, 2013; note: nearly all actives have a fitted effect of over 55% in size
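Compound effects on proliferation are scored in DT40 Tdp1-/-;hTDP1 cells in the absence of CPT. ATP levels (CellTiter-Glo luminescence) are recorded after a ≥48 hr, 37 °C incubation.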
Gal4-VP16 FLuc – counter-screen for ROR gamma inhibitors: Gal4-VP16 reporter; AID 2546; 3.5% of 310,000 active; Drosophila S2 Gal4-VP16 UAS-luciferase, luminescence, 20 h; Potency, µM (titrated, usually from 53.6 µM), for the others: at the highest dose activity, negative = inhibition, usual class: inhibitors;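 note: Gal4-VP16 expression switched on by copper sulfate through the metallothionein promoter; nearly all actives have a fitted effect of over 50% in size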
Active calls of the source: *; ! = not active in a repeat; [ ] = remark or other dose. Shown are actives, neighbours in structure and some others; about 19% of the full set was active somewhere. Calls come from the whole dose curve; as a rule, active = well fitted curve in the direction sought with a large enough effect; inconclusive = small, poorly fitted or top-dose-only effect, or another doubt; inactive = no such curve, though single readings can be large; an effect the other way counts as inactive or inconclusive. % is set by controls: 0 for no effect and ±100 for the full control effect; potency is the fitted concentration of half-maximal effect.

For O=C(Nc1ccc2c(c1)CN(Cc1ccc(CO)o1)CC2)c1ccc(C(F)(F)F)cc1 the results were RORg inh 25%, TDP1 inh 4%, DT40 TDP1 CPT inconclusive, TDP1 cell noCPT inconclusive and Gal4-VP16 FLuc 11%.
O=C(NC(c1ccc(F)cc1)c1ccc2ccccc2n1)C1CCN(Cc2ccc3ccccc3n2)CC1 (stereo not drawn) was read as DT40 TDP1 CPT inconclusive and TDP1 cell noCPT 18µM*.
For Cc1nn(-c2ccccn2)c2c1C(c1c(F)cccc1Cl)C1=C(N2)c2ccccc2C1=O (stereo not drawn) the results were RORg inh 1.6µM*, TDP1 inh 6% and Gal4-VP16 FLuc 7.9µM*.
Cc1cc(C(=O)N2CCCC2C(=O)O)c(C)o1 (stereo not drawn) was read as RORg inh -1%, TDP1 inh 2%, DT40 TDP1 CPT -9%, TDP1 cell noCPT -11% and Gal4-VP16 FLuc -3%.
For COc1ccc(Cn2nnc3c(=O)[nH]c(C4CCCN(C(=O)c5ccccc5Cl)C4)nc32)cc1OC (stereo not drawn) the results were TDP1 inh -10%, DT40 TDP1 CPT 2% and TDP1 cell noCPT -22%.
O=C(CSc1nnc(C2COc3ccccc3O2)o1)N1CCOCC1 (stereo not drawn) was read as RORg inh 1%, TDP1 inh 6%, DT40 TDP1 CPT 31%, TDP1 cell noCPT 0% and Gal4-VP16 FLuc 8%.
For CCCc1ccc(OCc2ccc(C(=O)Nc3ccccc3C(=O)OC)o2)cc1 the results were TDP1 inh -3%, DT40 TDP1 CPT inconclusive and TDP1 cell noCPT inconclusive.
`Cc1ccc(O)c(C(CC(=O)NC2CCCCC2)c2ccccc2)c1` (stereo not drawn) gave RORg inh 25%, TDP1 inh 1%, DT40 TDP1 CPT -67%, TDP1 cell noCPT 23µM* and Gal4-VP16 FLuc -6%.
Cc1ccc(O)c(-c2cc(-c3cccc(Br)c3)n[nH]2)c1 was read as RORg inh -2%, TDP1 inh -3%, DT40 TDP1 CPT inconclusive, TDP1 cell noCPT inconclusive and Gal4-VP16 FLuc -17%.
COc1cc(/C=N/NC(=O)c2ccccc2Cl)ccc1Oc1ccc([N+](=O)[O-])cn1 was read as RORg inh 32%, TDP1 inh 8%, DT40 TDP1 CPT inconclusive, TDP1 cell noCPT inconclusive and Gal4-VP16 FLuc -1%.
`COc1ccc(OC(=O)Nc2ccccc2)cc1` gave RORg inh -8%, TDP1 inh 1%, DT40 TDP1 CPT -16%, TDP1 cell noCPT -17% and Gal4-VP16 FLuc 13%.
Cc1ccc(NC(=O)CCC(=O)N2Cc3ccccc3Oc3ncccc32)cc1Cl was read as TDP1 inh -1%, DT40 TDP1 CPT 23µM* and TDP1 cell noCPT inconclusive.
Screening CCOC(=O)c1c(NC(=O)/C=C/c2ccc(OCC)cc2)sc2c1CCC2 returned TDP1 inh -5%[12.3 µM], DT40 TDP1 CPT 8% and TDP1 cell noCPT -13%.
For Cc1ccc(CNC(=O)C(=O)Nc2c3c(nn2-c2ccccc2)CSC3)cc1 the results were TDP1 inh 3%, DT40 TDP1 CPT inconclusive and TDP1 cell noCPT -22%.
`O=C(O)C(Cc1ccccc1)N1C(=O)c2c(Cl)c(Cl)c(Cl)c(Cl)c2C1=O` (stereo not drawn) gave DT40 TDP1 CPT -11% and TDP1 cell noCPT -6%.
Screening CC(=O)c1nn(-c2ccc(Cl)cc2)cc1C(=O)c1ccc(C)cc1 returned DT40 TDP1 CPT -29% and TDP1 cell noCPT inconclusive.
Screening CC(=O)c1cccc(NC(=S)NC(=O)c2ccc(Cl)cc2)c1 returned RORg inh 7.1µM*, TDP1 inh 5%, DT40 TDP1 CPT inconclusive, TDP1 cell noCPT -14% and Gal4-VP16 FLuc 8.9µM*.
Screening CS(=O)(=O)N(CC(=O)NCCSCc1ccccc1)c1ccc2c(c1)OCO2 returned RORg inh 8%, TDP1 inh 4%, DT40 TDP1 CPT -3%, TDP1 cell noCPT -16% and Gal4-VP16 FLuc -6%.
COc1ccc(-c2csc(NC(=O)CN3C(=O)CCC3=O)n2)cc1OC was read as RORg inh -3%, TDP1 inh -7%, DT40 TDP1 CPT 0%, TDP1 cell noCPT 2% and Gal4-VP16 FLuc -15%.
For CN(CCCNC(=O)c1ccc(/C=N/O)nc1)CCCN(C)Cc1ccccc1 the results were RORg inh -16%, TDP1 inh 6%, DT40 TDP1 CPT inconclusive, TDP1 cell noCPT 23µM* and Gal4-VP16 FLuc -13%.
Screening C=CCNc1nc(-c2ccc(O)c(C(N)=O)c2)cs1 returned RORg inh inconclusive, TDP1 inh 8%, DT40 TDP1 CPT 13µM*, TDP1 cell noCPT 18µM* and Gal4-VP16 FLuc 10%.
For Cn1ncc(C#N)c1/N=C/N(Cc1ccccc1)Cc1ccccc1 the results were RORg inh 21%, TDP1 inh 4%, DT40 TDP1 CPT 15µM*, TDP1 cell noCPT inconclusive and Gal4-VP16 FLuc 13%.
`Cc1ccc(C(=O)NCC(=O)NCC(c2cccs2)N2CCOCC2)cc1` (stereo not drawn) gave TDP1 inh 2%, DT40 TDP1 CPT 3% and TDP1 cell noCPT 24%.
Screening COc1ccc(C2C(C#N)=C(N)N(c3sc4c(c3C#N)CCCC4)C3=C2C(=O)CC(C)(C)C3)cc1 (stereo not drawn) returned RORg inh -22%, TDP1 inh 6%, DT40 TDP1 CPT 21µM*, TDP1 cell noCPT inconclusive and Gal4-VP16 FLuc 0%.
`CCc1ccc(-c2csc3ncn(CC)c(=O)c23)cc1` gave RORg inh 8%, TDP1 inh -2%, DT40 TDP1 CPT -2%, TDP1 cell noCPT 2% and Gal4-VP16 FLuc 8%.
`Cc1ccc(S(=O)(=O)N2C[C@H]3C(=O)C[C@@H](c4ccc(Cl)cc4)N(S(=O)(=O)c4ccccc4C)[C@H]3C[C@H]2c2cccc(Cl)c2)cc1` gave DT40 TDP1 CPT -18% and TDP1 cell noCPT inconclusive.
Screening Brc1cccc(-c2nnc(SCc3ccon3)n2-c2ccccc2)c1 returned RORg inh 12%, TDP1 inh 8%, DT40 TDP1 CPT inconclusive, TDP1 cell noCPT 15µM* and Gal4-VP16 FLuc 7%.
Screening COc1ccc(-n2c(C)c([N+](=O)[O-])c3ccc(O)c(CN(C)C)c32)cc1 returned RORg inh -10%, TDP1 inh 4%, DT40 TDP1 CPT inconclusive, TDP1 cell noCPT 2.6µM* and Gal4-VP16 FLuc -28%.
Screening CNc1ccc(-c2nc3ccccc3s2)cc1 returned RORg inh 1.4µM*, TDP1 inh 5% and Gal4-VP16 FLuc inconclusive.
`CC(C)(C)C1COc2ccccc2N1C(=O)c1cccc(Cl)c1` (stereo not drawn) gave RORg inh -3%, DT40 TDP1 CPT inconclusive, TDP1 cell noCPT 23µM* and Gal4-VP16 FLuc -1%.

Screening data as filed in PubChem BioAssay.
